Data published in PubChem BioAssay (NCATS).
Values joined by “and” are separate entries in the source; they are usually repeats but may differ in a detail not shown here. Equal entries are not always repeated. Results filed as inconclusive are left out. Active and inactive are the calls of the source. Calls come from the whole dose curve; as a rule, active = well fitted curve in the direction sought with a large enough effect; inconclusive = small, poorly fitted or top-dose-only effect, or another doubt; inactive = no such curve, though single readings can be large; an effect the other way counts as inactive or inconclusive.

How the values were obtained:
[1] = target: Cytochrome P450 3A7 (Homo sapiens) (UniProt P24462); assay: Cytochrome P450 family 3 subfamily A member 7 (CYP3A7) small molecule antagonists: luciferase biochemical qHTS assay (AID 1963596); note: nearly all actives have a fitted effect of over 40% in size; for activity change, negative = inhibition: % is set by controls: 0 for no effect and ±100 for the full control effect
Summary of the method: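 Luminescence read-out (relative luminescence units) after 20 min with detection reagent, which stops the reaction. Enzyme, proluciferin substrate and compound preincubated 10 min, RT; NADPH regeneration system then started 1 h reaction. Ketoconazole as positive control.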

[2] = Viability qHTS for spleen associated tyrosine kinase inhibitor (SYKi) naive MV4-11 cells (AID 1963823); note: nearly all actives have a fitted effect of over 40% in size; note: potency is the fitted concentration of half-maximal effect
Summary of the method: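 Read-out: CellTiter-Glo luminescence. Exposure: 72 hr, 37 C, 5% CO2, 95% humidity. Cells: MV4-11 without SYK inhibitor history, 500/well, qHTS format.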

[3] = Cellular viability qHTS for adrenocortical cancer (ACC) cell line SW-13 (AID 1963989); conditions: SW-13 ACC cells viability, CellTiter-Glo, 48 h; activity (max response): hits give low values; note: nearly all actives have a fitted effect of over 65% in size; note: potency is the fitted concentration of half-maximal effect;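 for activity (max response): cells grown in serum-free medium with ITS supplement; % is set by controls: 0 for no effect and ±100 for the full control effect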
Summary of the method: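 Here, serum-free SW-13 cultures were dosed up to 46 uM. Following 48 h, ATP-dependent luminescence (CellTiter-Glo) reported viable cells, and logistic modeling produced IC50 values.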

[4] = Cellular viability qHTS for adrenocortical cancer (ACC) cell line NCI-H295R (AID 1963990); note: nearly all actives have a fitted effect of over 60% in size; note: potency is the fitted concentration of half-maximal effect;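 for activity change, negative = viability loss: 0% = DMSO only wells and -100% = full killing with cytotoxic reference compound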
Summary of the method: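 Viability of NCI-H295R after 48 h of treatment (final up to 46 uM) measured through cellular ATP luminescence.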

[5] = Viability qHTS for spleen associated tyrosine kinase inhibitor (SYKi) drug resistant MV4-11 cells (AID 1963824); note: nearly all actives have a fitted effect of over 35% in size; note: potency is the fitted concentration of half-maximal effect
Summary of the method: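 SYK inhibitor-resistant MV4-11 AML cells, 500 per well, added to predispensed compounds and incubated 72 hr at 37 C, 5% CO2. Viability measured by CellTiter-Glo luminescence after 10 min at room temperature.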

Sequence of Cytochrome P450 3A7 (Homo sapiens) (P24462 whole entry, looked up): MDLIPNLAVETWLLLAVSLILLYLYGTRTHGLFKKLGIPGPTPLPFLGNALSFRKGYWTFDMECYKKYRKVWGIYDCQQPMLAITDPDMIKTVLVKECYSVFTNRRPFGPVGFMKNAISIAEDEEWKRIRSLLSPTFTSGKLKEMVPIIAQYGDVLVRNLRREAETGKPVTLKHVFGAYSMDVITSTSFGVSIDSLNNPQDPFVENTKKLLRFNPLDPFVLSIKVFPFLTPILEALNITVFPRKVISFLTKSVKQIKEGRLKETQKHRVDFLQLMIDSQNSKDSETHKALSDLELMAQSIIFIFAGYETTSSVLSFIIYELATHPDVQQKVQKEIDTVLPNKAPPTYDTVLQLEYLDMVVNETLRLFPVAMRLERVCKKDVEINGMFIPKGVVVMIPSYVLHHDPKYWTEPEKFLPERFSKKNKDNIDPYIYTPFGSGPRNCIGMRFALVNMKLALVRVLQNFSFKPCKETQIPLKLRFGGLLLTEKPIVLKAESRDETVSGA

CNc1c2c(nn1C)CCCC2
inactive: Potency [1] | Potency [2] | activity (max response) [3] -0.416% | Potency [4]

CN(C)C/C=C(/c1ccc(Br)cc1)c1cccnc1
inactive: Potency [1] | Potency [2] | activity (max response) [3] 3.23% | Potency [4]

O=C(O)c1ccccn1
inactive: Potency [1] | Potency [2] | activity (max response) [3] 1.31% | Potency [4]

N[C@H]1C(O)O[C@H](CO)[C@@H](O)[C@@H]1O (some centres not stated)
inactive: Potency [1] | Potency [2] | activity (max response) [3] -3.76% | Potency [4]

C=CCn1c(=O)n([C@@H]2O[C@H](CO)[C@@H](O)[C@H]2O)c2nc(N)[nH]c(=O)c21
inactive: Potency [1] | Potency [2] | activity (max response) [3] 10.8% | Potency [4]

Cc1c(C(=O)N2CCOc3ccc(-c4ccc(N)nc4)cc3C2)ccc(S(C)(=O)=O)c1F
active: Potency [5] 3.26 µM
inactive: Potency [1]

O=C(O)CCCCC1CCSS1 (configuration not stated)
inactive: Potency [1] | Potency [2] | Potency [4]

CN(C)c1ccc(O)c2c1C[C@H]1C[C@H]3[C@H](N(C)C)C(=O)C(C(N)=O)=C(O)[C@@]3(O)C(=O)C1=C2O
inactive: Potency [1] | activity (max response) [3] -4.3% and 1.01% | Potency [4]
active: Potency [2] 20.9 µM

CO[C@@]1(NC(=O)CSC[C@@H](N)C(=O)O)C(=O)N2C(C(=O)O)=C(CSc3nnnn3C)CS[C@@H]21
inactive: Potency [1] | Potency [2] | activity (max response) [3] -7.39% | Potency [4]

COc1cc(OC)nc(O[C@H](C(=O)O)C(OC)(c2ccccc2)c2ccccc2)n1
inactive: Potency [1] | Potency [2] | Potency [4]

NCCNCCNCCN
inactive: Potency [1] | Potency [2] | activity (max response) [3] 13.6% | Potency [4]

CC1(c2nc3c(C(N)=O)cccc3[nH]2)CCCN1 (configuration not stated)
inactive: Potency [1] | Potency [5]

CC(C)(CO)[C@@H](O)C(=O)NCCCO
inactive: Potency [1] | Potency [2] | activity (max response) [3] 15.4% | Potency [4]

O=C1Nc2cc(Cl)ccc2Oc2ccccc21
inactive: Potency [1] | Potency [2] | activity (max response) [3] -3.37% | Potency [4]

NCCNCCNCCNCCN
inactive: activity change, negative = inhibition [1] 14.5% [at 11.5 µM] | viability (% of control) [2] 121% [at 9.25 µM] | activity change, negative = viability loss [4] 1% [at 9.17 µM]

Cc1cn([C@H]2C[C@H](F)[C@@H](CO)O2)c(=O)[nH]c1=O
inactive: Potency [1] | Potency [2] | Potency [4]

Nc1c2c(nc3ccccc13)CCCC2O (configuration not stated)
inactive: Potency [1] | Potency [2] | activity (max response) [3] 13% | Potency [4]

C[C@]12CCC(=O)C=C1CC[C@@H]1[C@@H]2[C@@H](O)C[C@@]2(C)[C@H]1CC[C@]2(O)C(=O)CO
inactive: Potency [1] | Potency [2] | activity (max response) [3] 8.55% and 7.07% | Potency [4]

Cn1c2ccc(NC(=O)c3ccccc3)cc2c(=O)n2nc(C(=O)O)cc12
inactive: Potency [1] | Potency [5]

O=C(O)CC1CCC(c2ccc(NC(=O)c3nnc(Nc4ccc(F)c(F)c4)o3)cc2)CC1 (configuration not stated)
inactive: Potency [1] | Potency [5]

CC1CCN(CCCC(=O)c2ccc(F)cc2)CC1
inactive: Potency [1] | Potency [2] | Potency [4]

CCCSc1ccc2nc(NC(=O)OC)[nH]c2c1
inactive: Potency [1]
active: Potency [2] 0.668 µM | Potency [3] 366 nM | Potency [4] 820 nM

O=C(O)CNC(=O)c1ccccc1I
inactive: Potency [1] | Potency [5]

OCC(CO)N[C@H]1C[C@](O)(CO)[C@@H](O)[C@H](O)[C@H]1O
inactive: Potency [1] | Potency [2] | activity (max response) [3] 4.01% | Potency [4]

CC(C)c1cc2c(cc1S(=O)(=O)O)[C@@]1(C)CCC[C@@](C)(C(=O)O)[C@@H]1CC2
inactive: Potency [1] | Potency [2] | Potency [4]

Cc1c(C(C)C)c(=O)n(-c2ccccc2)n1C
inactive: Potency [1] | Potency [2] | activity (max response) [3] -5.23% | Potency [4]

CC[N+](C)(CC)CCOC(=O)C1c2ccccc2Oc2ccccc21
inactive: Potency [1] | Potency [2] | activity (max response) [3] -11.3% | Potency [4]

CC12CCC(CC1)C(C)(C)O2
inactive: Potency [1] | Potency [2] | activity (max response) [3] 13.8% | Potency [4]

O=c1[nH]c2cc(C(F)(F)F)c(N3CCOCC3)cc2n(CP(=O)(O)O)c1=O
inactive: Potency [1] | Potency [2] | Potency [4]

CC(=O)OC[C@H]1O[C@@H](OC(C)=O)[C@H](OC(C)=O)[C@@H]1OC(C)=O
inactive: Potency [1] | Potency [5]

Clc1ccc2c(c1)C1=NCCN1c1c(-c3noc(C4CC4)n3)ncn1-2
inactive: Potency [1] | Potency [5]

C/C(=N\O)c1ccc(OCC(=O)N2CCCCC2)cc1
inactive: Potency [1] | Potency [2] | activity (max response) [3] -4.8% | Potency [4]

O=C(N[C@@H]1CCCc2c1cnn2-c1ccc(F)cc1F)c1ccccn1
active: Potency [5] 14.6 µM
inactive: Potency [1]

COc1cc(C(=O)NCCCCCC(=O)O)cc(OC)c1OC
inactive: Potency [1] | Potency [2] | activity (max response) [3] 6.24% | Potency [4]

CCCCN=C(N)NC(=N)N
inactive: outcome [1] | Potency [2] | activity (max response) [3] 17.9% | Potency [4]

OCCN1C[C@H](O)[C@@H](O)[C@H](O)[C@H]1CO
inactive: Potency [1] | Potency [2] | activity (max response) [3] 9.26% and -11.1% | Potency [4]

CN1C(=O)CC(c2ccccc2)C1=O (configuration not stated)
inactive: Potency [1] | Potency [2] | Potency [4]

Cc1cc(NS(=O)(=O)c2ccc(N)cc2)no1
inactive: Potency [1] | Potency [2] | Potency [4]
